15 molecules from PubChem BioAssay (Tox21) can be followed below.

Experiment [1] can be described thus: qHTS assay to test for compound auto fluorescence at 535 nm (green) in HEK293 cells (AID 720680).
The nature of experiment [2]: qHTS assay to test for compound auto fluorescence at 535 nm (green) in HEK293 cell free culture (AID 720682). Summed up:
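DMEM + 10% FBS, cell-free; cpd or DMSO pinned in; Ex485/Em535 read; output as fluorescein-equivalent signal.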

A short description of experiment [3]: qHTS assay to test for compound auto fluorescence at 590 nm (red) in HEK293 cell free culture (AID 720683). Put shortly: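 Red-channel autofluorescence of compounds in culture medium (DMEM, 10% FBS), no cells, measured at 540/590 nm. Rose Bengal sodium is the reference fluorophore for equivalence.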
Experiment [4] is described as follows: qHTS assay to test for compound auto fluorescence at 590 nm (red) in HepG2 cell free culture (AID 720684). Put shortly:
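Steps: dispense MEM/10% FBS medium, no cells; pin compound or DMSO vehicle; read red channel, Ex/Em 540/590 nm. Output given as Rose Bengal sodium equivalents.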

A short description of experiment [5]: qHTS assay to test for compound auto fluorescence at 460 nm (blue) in HepG2 cell free culture (AID 720685). Put shortly: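 Compound (23 nL) or DMSO pinned into cell-free MEM with 10% FBS; blue fluorescence read at 405/460 nm excitation/emission, expressed as auto-fluorescence equivalency to triamterene.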
Experiment [6] can be described thus: qHTS assay to test for compound auto fluorescence at 535 nm (green) in HepG2 cell free culture (AID 720686).
Experiment [7] in a line: qHTS assay to test for compound auto fluorescence at 460 nm (blue) in HepG2 cells (AID 720687). Summed up: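 Blue-channel autofluorescence (Ex/Em 405/460 nm, triamterene-equivalent) was measured after 1 hr compound exposure at 37 C, 5% CO2. Cells were HepG2, plated overnight at 37 C in MEM plus 10% FBS.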
A short description of experiment [8]: qHTS assay for identifying genotoxic compounds that show differential cytotoxicity against isogenic chicken DT40 cell lines with known DNA damage response pathways - wild type cell line (AID 743012). Note: nearly all actives have a fitted effect of over 60% in size. Summed up: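 Wild-type DT40 cells (300/well) exposed to compounds for 40 hours at 37 C/5% CO2. Viability read by CellTiter-Glo luminescence after 30 min at room temperature.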

The nature of experiment [9]: qHTS assay for identifying genotoxic compounds that show differential cytotoxicity against isogenic chicken DT40 cell lines with known DNA damage response pathways - Rev3 mutant cell line (AID 743014). Note: nearly all actives have a fitted effect of over 55% in size.
Experiment [10] in a line: qHTS assay for identifying genotoxic compounds that show differential cytotoxicity against isogenic chicken DT40 cell lines with known DNA damage response pathways - Rad54/Ku70 mutant cell line (AID 743015). Note: nearly all actives have a fitted effect of over 60% in size. Note: potency is the fitted concentration of half-maximal effect.
Experiment [11] is described as follows: qHTS assay to identify small molecule antagonists of the androgen receptor (AR) signaling pathway - cell viability counter screen (AID 743033; note: nearly all actives have a fitted effect of over 45% in size).
A short description of experiment [12]: qHTS assay to identify small molecule antagonists of the androgen receptor (AR) signaling pathway using the MDA cell line - cell viability counter screen (AID 743041; note: nearly all actives have a fitted effect of over 45% in size). Summed up:
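Cells were plated at 3,000 per well and left 5 h. Compounds in DMSO were then pinned in, followed by R1881. After 16 h at 37C, CellTiter-Fluor fluorescence gave viability.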

Experiment [13] addresses Glucocorticoid receptor (Homo sapiens) (UniProt P04150). The experiment can be described thus: qHTS assay to identify small molecule agonists of the glucocorticoid receptor (GR) signaling pathway (AID 720691; active = well fitted activation curve with a large enough effect in the signal ratio in the repeat runs, not every such curve was filed as active; the % refers to the signal ratio). Summed up:
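GR-bla HeLa cells carrying a GRE-driven beta-lactamase reporter, exposed to compounds for 18 h at 37 C. Reporter activation read as fluorescence after 2 h with LiveBLAzer B/G FRET substrate at room temperature.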

For experiment [14] the target is unchanged. In words: qHTS assay to identify small molecule antagonists of the glucocorticoid receptor (GR) signaling pathway (AID 720692; active = well fitted inhibition curve with a large enough effect in the signal ratio in the repeat runs, not every such curve was filed as active; the % refers to the signal ratio). Put shortly: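 GR-bla HeLa cells carrying a GRE-driven beta-lactamase reporter received compound after 4 h plating, then dexamethasone (5 nM final). After 18 h at 37C, the FRET substrate was loaded for 2 h at room temperature and fluorescence read.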

Experiment [15] can be described thus: qHTS assay to identify small molecule antagonists of the glucocorticoid receptor (GR) signaling pathway - cell viability counter screen (AID 720693). Note: nearly all actives have a fitted effect of over 55% in size.
Experiment [16] concerns the target Androgen receptor (Homo sapiens) (UniProt P10275). In words: qHTS assay to identify small molecule antagonists of the androgen receptor (AR) signaling pathway (AID 743035; active = well fitted inhibition curve with a large enough effect in the signal ratio in the repeat runs, not every such curve was filed as active; the % refers to the signal ratio). Put shortly: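 HEK293 cells stably carrying UAS-beta-lactamase reporter, 2,000/well, given compounds plus R1881 agonist and incubated 16 h at 37C. LiveBLAzer B/G FRET substrate then added for 2 h at room temperature before fluorescence reading.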

Experiment [17] shares this target. The experiment can be described thus: qHTS assay to identify small molecule agonists of the androgen receptor (AR) signaling pathway (AID 743036; active = well fitted activation curve with a large enough effect in the signal ratio in the repeat runs, with a control signal flat, not every such curve was filed as active; the % refers to the signal ratio). Put shortly: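 Screening used 2,000 AR-bla HEK293 cells per well, treated 16 h at 37C with test compounds in DMSO alongside positive and DMSO-only controls; beta-lactamase activity was then read by LiveBLAzer B/G FRET fluorescence after 2 h at room temperature.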

For experiment [18] the target is unchanged. In words: qHTS assay to identify small molecule agonists of the androgen receptor (AR) signaling pathway using the MDA cell line (AID 743040; note: nearly all actives have a fitted effect of over 20% in size). Summed up: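 Cells plated, 5 h at 37C/0% CO2; compound or DMSO pinned; 16 h at 37C; ONE-Glo added; luminescence measured after 30 min at room temperature. Reporter line: MDA-kb2 with MMTV-luciferase responsive to AR and GR.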

For experiment [19] the target is unchanged. The experiment can be described thus: qHTS assay to identify small molecule antagonists of the androgen receptor (AR) signaling pathway using the MDA cell line (AID 743042; note: nearly all actives have a fitted effect of over 55% in size). Summed up: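 Antagonist mode: compounds plus R1881 agonist added to MDA-kb2 AR-luc cells, incubated 16 h at 37C. Luciferase reporter luminescence quantified, with multiplexed CellTiter-Fluor readout for cell viability.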

Each structure is given as a SMILES string. Values joined by “and” are separate entries in the source; they are usually repeats but may differ in a detail not shown here. Equal values may be shown once. Inconclusive results are not listed. The source holds several records for some structures; these can differ, active in one and inactive in another. Active and inactive are the calls of the source. Unless noted, calls come from the whole dose curve; as a rule, active = well fitted curve in the direction sought with a large enough effect in the repeat runs; inconclusive = weak or mixed curves; inactive = no such curve, though single readings can be large; an effect the other way counts as inactive or inconclusive.

Androgen receptor (Homo sapiens), sequence (P10275 whole entry, looked up): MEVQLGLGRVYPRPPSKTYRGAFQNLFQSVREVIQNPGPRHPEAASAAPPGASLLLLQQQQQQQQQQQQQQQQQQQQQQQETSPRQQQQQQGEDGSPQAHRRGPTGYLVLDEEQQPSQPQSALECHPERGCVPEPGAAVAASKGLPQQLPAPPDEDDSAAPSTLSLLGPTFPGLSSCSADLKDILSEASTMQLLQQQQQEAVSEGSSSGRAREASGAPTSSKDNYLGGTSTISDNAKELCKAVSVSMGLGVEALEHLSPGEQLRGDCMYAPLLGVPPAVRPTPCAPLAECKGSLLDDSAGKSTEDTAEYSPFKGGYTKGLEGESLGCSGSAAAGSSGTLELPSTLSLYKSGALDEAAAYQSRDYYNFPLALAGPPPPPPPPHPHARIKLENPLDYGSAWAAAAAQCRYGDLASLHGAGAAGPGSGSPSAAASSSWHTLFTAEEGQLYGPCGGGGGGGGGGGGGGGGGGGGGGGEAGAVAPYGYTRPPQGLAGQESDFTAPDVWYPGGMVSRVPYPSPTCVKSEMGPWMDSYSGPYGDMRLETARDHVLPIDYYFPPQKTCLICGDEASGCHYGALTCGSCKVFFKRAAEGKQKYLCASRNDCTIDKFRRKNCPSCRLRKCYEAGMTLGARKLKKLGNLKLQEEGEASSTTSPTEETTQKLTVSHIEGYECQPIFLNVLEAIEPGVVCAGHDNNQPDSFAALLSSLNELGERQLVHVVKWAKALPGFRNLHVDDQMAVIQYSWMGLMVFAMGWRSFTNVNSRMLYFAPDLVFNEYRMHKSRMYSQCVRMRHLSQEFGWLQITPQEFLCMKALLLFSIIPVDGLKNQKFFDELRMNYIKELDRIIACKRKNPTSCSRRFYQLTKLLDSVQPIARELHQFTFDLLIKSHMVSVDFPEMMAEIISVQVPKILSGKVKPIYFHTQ
Glucocorticoid receptor (Homo sapiens), sequence (P04150 whole entry, looked up): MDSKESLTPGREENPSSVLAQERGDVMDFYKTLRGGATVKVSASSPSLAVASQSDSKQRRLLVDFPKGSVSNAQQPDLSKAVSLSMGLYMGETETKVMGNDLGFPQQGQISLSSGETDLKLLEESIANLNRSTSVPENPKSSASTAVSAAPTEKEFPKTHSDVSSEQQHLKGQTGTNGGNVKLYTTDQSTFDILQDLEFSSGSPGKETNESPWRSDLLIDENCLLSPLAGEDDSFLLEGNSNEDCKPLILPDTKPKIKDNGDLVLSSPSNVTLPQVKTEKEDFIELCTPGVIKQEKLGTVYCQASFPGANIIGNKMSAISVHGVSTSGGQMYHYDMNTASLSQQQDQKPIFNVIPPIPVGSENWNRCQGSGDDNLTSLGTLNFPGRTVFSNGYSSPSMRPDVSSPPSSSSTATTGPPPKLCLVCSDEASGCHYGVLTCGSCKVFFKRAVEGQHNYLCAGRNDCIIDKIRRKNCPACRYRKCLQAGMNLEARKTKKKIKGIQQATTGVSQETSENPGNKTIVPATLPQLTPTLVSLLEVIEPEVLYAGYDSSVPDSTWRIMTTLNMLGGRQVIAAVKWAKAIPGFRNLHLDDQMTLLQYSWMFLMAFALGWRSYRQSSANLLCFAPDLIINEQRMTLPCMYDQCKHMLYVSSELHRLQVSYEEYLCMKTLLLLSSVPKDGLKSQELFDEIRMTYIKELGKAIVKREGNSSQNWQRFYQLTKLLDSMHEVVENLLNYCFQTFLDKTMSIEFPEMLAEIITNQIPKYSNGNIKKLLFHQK

For `NNc1nnc(NN)c2ccccc12`, the molecule was classed as inactive in experiment [1], in [2], in experiment [3], in experiment [4], in [5] and in experiment [6]. The result in [7] was inactive. Besides, the Potency entry in experiment [8], in experiment [9], in [10], in experiment [11] and in [12] was “inactive” each time.
Consider `CC(C)(C)c1n[nH]c(=S)n(N)c1=O`, for which the molecule was called inactive in experiment [1], in [2], in [3], in experiment [4], in experiment [5] and in [6]. Further, the molecule was classed as inactive in [7], in [14] and in experiment [15]. For the same molecule, the Potency result in experiment [13], in experiment [9], in experiment [10] and in [11] was “inactive” each time.
Regarding `O=C(O)c1cc(Br)c(O)c(Br)c1`, the molecule was called inactive in experiment [1], in [3], in experiment [4], in [5], in experiment [6] and in experiment [7]. Moreover, the call in experiment [14], in experiment [15], in [17] and in experiment [18] was inactive. Moreover, the Potency entry in experiment [13], in experiment [11], in experiment [16], in [12] and in [19] was “inactive” throughout.
Regarding `CC(C)NCC(O)COc1ccc(COCCOC(C)C)cc1` (stereo not drawn), the molecule was called inactive in [1], in experiment [2], in experiment [3], in experiment [4], in experiment [5] and in experiment [6]. Moreover, the outcome in experiment [7], in experiment [14], in [17] and in experiment [18] was inactive. In addition, the Potency result in experiment [13], in experiment [8], in [9], in [11], in experiment [16] and in [12] was “inactive” in each case. In [19], the Potency entry was “inactive”. The Potency entry in [10] was “inactive and 26.6 µM (active)”.
As for `CCCCOC(=O)c1ccccc1`, the outcome in [1], in experiment [2], in experiment [3], in experiment [4], in experiment [5] and in [6] was inactive. Besides, the molecule was classed as inactive in [7], in experiment [14], in experiment [15] and in experiment [18]. Moreover, the Potency result in experiment [13], in experiment [8], in experiment [10], in [11], in experiment [16] and in [12] was “inactive” each time. For the same molecule, in experiment [19], the Potency entry is “inactive”.
For `C=C(C)C(=O)OCCOP(=O)(O)OCCOC(=O)C(=C)C`, the result in [1], in [2], in [3], in [4], in experiment [5] and in [6] was inactive. The call in experiment [7] and in experiment [14] was inactive. Further, the Potency result in experiment [13], in [8], in experiment [9], in experiment [10], in experiment [11] and in experiment [12] was “inactive” throughout.
Regarding `CC(=O)/C=C/C1C(C)=CCC(C)C1(C)C` (stereo not drawn), the result in experiment [1], in [2], in [3], in [4], in experiment [5] and in experiment [6] was inactive. The call in experiment [7] and in experiment [14] was inactive. The Potency result in [13], in experiment [11] and in [12] was “inactive” in each case. For the same molecule, in experiment [10], the Potency is 48.6 µM (active).
With `CCCN1C[C@H](CSC)C[C@@H]2c3cccc4[nH]cc(c34)C[C@H]21`, the result in experiment [1], in [3], in experiment [4], in experiment [5], in experiment [6] and in [7] was inactive. Further, the molecule was called inactive in experiment [14]. The Potency entry in experiment [13], in [9] and in experiment [11] was “inactive” each time.
With `CC(S)C(=O)NCC(=O)O` (stereo not drawn), the molecule was called inactive in experiment [1], in experiment [3], in experiment [4], in experiment [5], in experiment [6] and in experiment [7]. The molecule was called inactive in experiment [17] and in experiment [18]. The Potency entry in [8], in experiment [9], in experiment [10], in experiment [11], in experiment [16] and in experiment [19] was “inactive” throughout.
For the molecule `CC1COc2ccccc2N1` (stereo not drawn), the molecule was called inactive in experiment [1], in experiment [2], in [3], in experiment [4], in [5] and in experiment [6]. Moreover, the molecule was called inactive in [7] and in experiment [14]. Besides, the Potency result in experiment [13], in experiment [9], in experiment [10], in experiment [11] and in experiment [12] was “inactive” in each case.
Turning to `CC(C)CCCCOC(=O)c1ccccc1C(=O)OCCCCC(C)C`, the outcome in experiment [1], in experiment [2], in [4], in experiment [5], in [6] and in [7] was inactive. Moreover, the Potency result in experiment [13], in experiment [8], in experiment [9], in [10], in experiment [11] and in experiment [12] was “inactive” in each case.
With `CC/C=C\CC1=C(C)CCC1=O`, the result in experiment [1], in experiment [2], in experiment [3], in [4], in [5] and in experiment [6] was inactive. The call in [7], in [15], in [17] and in experiment [18] was inactive. Moreover, the Potency result in experiment [8], in experiment [9], in experiment [11] and in experiment [12] was “inactive” throughout.
For `Cc1cccc(C)c1OCC(C)N` (stereo not drawn), the result in [1], in [2], in experiment [3], in experiment [4], in experiment [5] and in [6] was inactive. Moreover, the result in experiment [7] and in experiment [15] was inactive. For the same molecule, the Potency result in experiment [12] is “inactive”.
Take `CN(C)CCOCCO`: the call in [1], in experiment [2], in experiment [4], in experiment [5], in experiment [6] and in [7] was inactive. The molecule was classed as inactive in experiment [14]. In addition, the Potency result in experiment [13], in experiment [8], in experiment [9], in experiment [11] and in [12] was “inactive” throughout.
Regarding `c1ccc2c(c1)ccc1c3ccccc3ccc21`, the call in experiment [1], in [2], in experiment [3], in [4], in experiment [5] and in [6] was inactive. Also, the call in experiment [7] and in experiment [15] was inactive. The Potency entry in [8], in experiment [9], in experiment [10], in experiment [11] and in [12] was “inactive” throughout.
